# TR-FRET SRC-2 ct: flags TR-FRET format artefacts in PPARgamma SRC-2 recruitment agonist screen; TR-FRET artefact counter-screen; stronger effect = higher value; hit rate 0.4% among 200,000; AID 1049; TR-FRET ratio at 8 µM; in the data active means TR-FRET ratio above about 2000
# PPARg SRC2 recr: PPARgamma-driven SRC-2 recruitment agonism; activation, % at 8 µM; hit rate 0.34% among 200,000; P37231; PPARgamma LBD-SRC-2 recruitment, biochemical;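 further: 0% = vehicle and 100% = reference agonist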
# PPARg SRC-1 ag: agonists of human PPARgamma SRC-1 coactivator recruitment | PPARgamma-SRC-1 coactivator recruitment biochemical assay | activation, % at 8 µM | hit rate 0.41% among 200,000; in the data active means activation above about 19%;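 further: 0% = DMSO and 100% = reference agonist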
# SRC3 TRFRET art: TR-FRET artefact, counter-screen to PPARgamma/SRC-3 agonist assay | PPARgamma/SRC-3 format; stronger effect = higher value | TR-FRET ratio at 8 µM | hit rate 0.39% among 99,000; in the data active means TR-FRET ratio above about 2000
# PPARg SRC-3 ag: agonists of human PPARgamma SRC-3 coactivator recruitment; P37231; AID 731; activation, % at 8 µM; biochemical PPARgamma/SRC-3 coactivator recruitment assay; hit rate 0.26% among 200,000; in the data active means activation above about 23%;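 further: 0% = DMSO and 100% = reference agonist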
# SRC1 TRFRET art: flags TR-FRET format artefacts in PPARgamma SRC-1 recruitment agonist screen; TR-FRET detection artefact counter-screen, emission ratio; stronger effect = higher value; TR-FRET ratio at 8 µM; AID 1051; hit rate 0.34% among 99,000; in the data active means TR-FRET ratio above about 2300
# PPARg SRC2 ag: human PPARgamma SRC-2 recruitment agonism, confirmation; shares compounds with PPARg SRC-3 ag; biochemical SRC-2 recruitment by PPARgamma; activation, % at 8 µM; hit rate 52% among 790;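 further: 0% = vehicle alone and 100% = reference agonist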
# PPARg SRC1 conf: human PPARgamma SRC-1 recruitment agonism, confirmation | hit rate 43% among 790 | PPARgamma–SRC-1 coactivator recruitment biochemical assay | activation, % at 8 µM | shares compounds with PPARg SRC-3 ag; in the data active means activation above about 20%;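 further: 0% = vehicle wells and 100% = reference agonist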
# PPARg SRC3 conf: confirmation of agonists of SRC-3 recruitment by human PPARgamma | shares compounds with PPARg SRC-3 ag | biochemical PPARgamma-SRC-3 coactivator recruitment, agonist mode | activation, % at 8 µM | hit rate 29% among 790 | AID 1301; in the data active means activation above about 24%;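 further: 0% = vehicle wells and 100% = reference agonist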
# Target sequence (P37231 whole entry, looked up): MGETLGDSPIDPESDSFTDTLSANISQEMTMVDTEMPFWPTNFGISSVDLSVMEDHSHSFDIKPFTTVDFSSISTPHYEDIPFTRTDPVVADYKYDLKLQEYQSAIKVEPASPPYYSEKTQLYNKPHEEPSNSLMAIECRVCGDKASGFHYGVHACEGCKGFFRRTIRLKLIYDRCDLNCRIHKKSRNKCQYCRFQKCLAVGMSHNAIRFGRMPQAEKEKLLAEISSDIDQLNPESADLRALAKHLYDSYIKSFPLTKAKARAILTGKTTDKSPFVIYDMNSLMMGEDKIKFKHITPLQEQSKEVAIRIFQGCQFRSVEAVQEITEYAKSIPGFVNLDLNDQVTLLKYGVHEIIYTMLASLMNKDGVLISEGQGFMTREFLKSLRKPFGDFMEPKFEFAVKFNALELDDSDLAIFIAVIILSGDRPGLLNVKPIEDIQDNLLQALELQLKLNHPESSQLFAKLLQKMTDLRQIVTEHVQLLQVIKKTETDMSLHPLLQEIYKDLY
# Target sequence (Q9Y6Q9 whole entry, looked up): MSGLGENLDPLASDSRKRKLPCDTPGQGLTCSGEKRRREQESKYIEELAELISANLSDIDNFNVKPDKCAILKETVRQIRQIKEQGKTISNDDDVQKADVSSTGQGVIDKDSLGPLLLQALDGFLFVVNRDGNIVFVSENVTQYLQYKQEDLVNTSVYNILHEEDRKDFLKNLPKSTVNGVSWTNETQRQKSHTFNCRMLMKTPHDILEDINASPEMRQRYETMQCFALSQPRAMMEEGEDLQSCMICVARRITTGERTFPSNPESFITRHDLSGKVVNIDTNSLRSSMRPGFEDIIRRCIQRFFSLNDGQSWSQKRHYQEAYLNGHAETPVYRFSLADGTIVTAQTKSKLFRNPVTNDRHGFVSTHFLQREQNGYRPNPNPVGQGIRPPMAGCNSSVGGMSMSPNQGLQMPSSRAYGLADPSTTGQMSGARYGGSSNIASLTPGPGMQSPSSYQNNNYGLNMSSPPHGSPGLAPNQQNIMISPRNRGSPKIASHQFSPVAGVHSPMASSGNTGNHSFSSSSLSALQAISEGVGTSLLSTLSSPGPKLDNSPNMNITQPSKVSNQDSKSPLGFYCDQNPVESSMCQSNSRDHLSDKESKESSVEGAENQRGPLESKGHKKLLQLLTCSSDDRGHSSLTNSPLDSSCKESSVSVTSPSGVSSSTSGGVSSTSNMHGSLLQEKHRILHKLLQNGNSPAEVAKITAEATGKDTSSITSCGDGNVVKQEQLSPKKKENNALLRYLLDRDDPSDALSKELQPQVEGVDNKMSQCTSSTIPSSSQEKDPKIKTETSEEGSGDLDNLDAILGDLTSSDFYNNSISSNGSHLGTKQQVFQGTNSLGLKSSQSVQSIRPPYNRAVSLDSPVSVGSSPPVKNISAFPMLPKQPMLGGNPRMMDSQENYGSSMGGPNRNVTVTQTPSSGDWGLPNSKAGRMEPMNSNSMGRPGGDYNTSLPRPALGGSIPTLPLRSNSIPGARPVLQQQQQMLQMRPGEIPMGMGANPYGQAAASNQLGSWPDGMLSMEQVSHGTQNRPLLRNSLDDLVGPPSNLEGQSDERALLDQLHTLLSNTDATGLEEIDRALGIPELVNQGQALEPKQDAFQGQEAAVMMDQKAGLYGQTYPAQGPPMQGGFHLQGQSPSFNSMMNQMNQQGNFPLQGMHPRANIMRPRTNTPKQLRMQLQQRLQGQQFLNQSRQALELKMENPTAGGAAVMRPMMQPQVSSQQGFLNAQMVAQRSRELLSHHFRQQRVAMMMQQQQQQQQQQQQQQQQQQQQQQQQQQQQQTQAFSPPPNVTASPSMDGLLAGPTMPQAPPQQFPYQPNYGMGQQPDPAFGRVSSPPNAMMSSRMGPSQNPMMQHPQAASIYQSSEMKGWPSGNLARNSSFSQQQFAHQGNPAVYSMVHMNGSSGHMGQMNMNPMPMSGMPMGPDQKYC
# Numbers without * were called inactive; . = no result shown. Hits are enriched below; roughly 0.9% of the tested compounds scored in any of these assays. Unless noted, no stated cut-off is given here; in the data, active means activation above about 22%; inactive means the rest.
SMILES,TR-FRET SRC-2 ct,PPARg SRC2 recr,PPARg SRC-1 ag,SRC3 TRFRET art,PPARg SRC-3 ag,SRC1 TRFRET art,PPARg SRC2 ag,PPARg SRC1 conf,PPARg SRC3 conf
Cn1c(=O)cc(SCC(=O)NCCN2CCN(c3ccccc3F)CC2)c2cc(Cl)ccc21,3707*,107*,82*,.,92*,.,59*,39*,42*
Cc1cc(C)cc(C(=O)N2CCN(c3ccccn3)CC2)c1,1494,10,3,1663,5,1914,.,.,.
COC(=O)CCCNC(=O)c1ccccn1,1623,2,-2,1620,3,1650,.,.,.
Brc1cc(Br)c2nc(-c3cccs3)ccc2c1,2365*,45*,23*,.,52*,.,36*,24*,24
Cc1ccc(N=Cc2sc(O)c3ccccc23)c(C)c1,1462,8,16,.,6,.,.,.,.
Oc1cc2c(cc1O)C1c3ccc(O)c(O)c3OCC1(O)C2 (stereo not given),1683,22,27*,1777,10,2256,9,6,2
N#CC(Sc1ccccn1)c1ccc(Cl)cc1 (stereo not given),1654,6,9,1636,3,1872,.,.,.
Fc1ccc(Br)cc1C1C=C(c2ccc(Br)s2)Nc2ncnn21 (stereo not given),2711*,51*,46*,3060*,32*,3232*,54*,35*,39*
CCOC(=O)c1c(-c2ncc(C(F)(F)F)cc2Cl)noc1C,1403,-4,-18,1451,2,1651,.,.,.
Cc1ccc(-c2cc(-c3ccccc3)c(C#N)c(N)n2)o1,1836,5,8,.,-4,.,.,.,.
Cc1ccc2cc(C#N)c(SCC(=O)NNC(=O)Cc3ccccc3)nc2c1,1250,4,-3,1337,4,1663,.,.,.
Cc1cc(C(=O)OCC(=O)c2ccc(Br)s2)no1,2269*,90*,65*,.,123*,.,54*,34*,39*
CCCC1=[N+](CC(=O)c2ccc(C)cc2)CCn2cccc21,1610,-1,6,1632,-3,2083,.,.,.
CCOc1ccc(C2C(C#N)=C(N)SC(N)=C2C#N)c(OCC)c1,1849,4,27*,.,17,.,7,4,4
COc1cc2cc(CN(Cc3cccnc3)C(=O)Nc3ccccc3F)c(=O)[nH]c2cc1OC,1576,3,0,1538,2,1703,.,.,.
CC1=NN(C(=S)Nc2ccccc2)C(C)(C)C1,1616,2,1,1662,2,1956,.,.,.
O=C(Nc1nc(-c2cccs2)c(C(=O)C(F)(F)F)s1)c1ccco1,3022*,61*,41*,3363*,37*,3540*,37*,22*,25*
COc1ccc2c(c1)nc(SCC(=O)c1ccc(Br)s1)n2C,1815,28*,16,.,22,.,39*,27*,28*
CCn1c(=O)cc(SCC(=O)N2CCOCC2)c2ccccc21,2862*,55*,45*,.,82*,.,35*,22*,22
O=[N+]([O-])c1ccc(O)c(-c2nc(-c3ccccc3)c(-c3cccs3)[nH]2)c1,1532,14,-1,.,22,.,.,.,.
Cc1ccc(-n2c(-c3cccc(C)c3)n[nH]c2=S)cc1,1998*,32*,20*,.,36*,.,30*,22*,21
Cc1nnc(N2C(=O)C(O)=C(C(=O)c3ccco3)C2c2ccc(F)cc2)s1 (stereo not given),2061*,38*,28*,.,49*,.,41*,32*,28*
CCn1c(=O)cc(SCC(=O)Nc2ccc(Cl)cc2)c2ccccc21,1617,2,39*,.,20,.,34*,23*,24
Cc1ccccc1OCCOc1ccccc1C=C(C#N)C#N,2050*,13,20*,2057*,12,2244,21,17,13

# Screens deposited in PubChem BioAssay by The Scripps Research Institute Molecular Screening Center.
